{"source": "the antibiotic and cytotoxicity screens of Wong et al. (2023)", "note": "The whole screen tested about 39,000 compounds, of which about 3,300 (8.5%) were called active. The full list was thinned out, with actives kept by preference.", "data": [{"system": "HepG2", "experiment": "cytotoxicity call (relative viability < 0.9)", "details": "10 µM", "values": [{"smiles": "c1n[nH]cc1-c1cn[nH]c1", "cytotoxicity call": "inactive"}, {"smiles": "C[C@H](C(=O)N(C)C[C@H]1OCc2ccccc2-c2c(n(C)c3ccccc23)C(=O)N([C@@H](C)CO)C[C@H]1C)c1ccccc1", "cytotoxicity call": "inactive"}, {"smiles": "C[C@@H]1CN([C@@H](C)CO)S(=O)(=O)c2ccc(C#Cc3ccncc3)cc2O[C@@H]1CN(C)S(=O)(=O)c1ccccc1", "cytotoxicity call": "active"}, {"smiles": "CCO[C@@H]1OC(C(=O)N2CCN(Cc3ccc4c(c3)OCO4)CC2)=C[C@H](c2ccc3c(c2)OCO3)[C@H]1CCCO", "cytotoxicity call": "inactive"}, {"smiles": "COc1ccc(CN(C)C[C@H]2OCCCC[C@@H](C)Oc3ccc(NC(=O)C4CCCCC4)cc3C(=O)N([C@@H](C)CO)C[C@@H]2C)cc1", "cytotoxicity call": "inactive"}, {"smiles": "C[C@H](CO)N1C[C@H](C)[C@H](CN(C)C(=O)c2ccccc2)Oc2cc(C#C[C@@H](C)O)ccc2S1(=O)=O", "cytotoxicity call": "inactive"}, {"smiles": "O=C(C[C@H]1CC=CC[C@H](Cc2ccc(F)cc2)C(=O)OC[C@@H](Cc2c[nH]c3ccccc23)NC1=O)NCCO", "cytotoxicity call": "inactive"}, {"smiles": "CCCNC(=O)N1C[C@H](C)[C@H](OC)CN(C)C(=O)c2cc(NS(=O)(=O)CC(F)(F)F)ccc2OC[C@@H]1C", "cytotoxicity call": "inactive"}, {"smiles": "COc1ccc([C@@H]([C@H](Cc2ccccc2)OC(C)=O)N2C[C@@H]3[C@H]([C@@H]2Cc2ccccc2)N(C)O[C@@]3(O)[C@@H](O)c2ccccc2)cc1", "cytotoxicity call": "inactive"}, {"smiles": "C[C@H]1CN([C@@H](C)CO)C(=O)Cc2cc(NC(=O)NC3CCCCC3)ccc2O[C@@H]1CN(C)Cc1ccc(Cl)c(Cl)c1", "cytotoxicity call": "inactive"}, {"smiles": "Cl.OC(c1cc(C(F)(F)F)nc2c(C(F)(F)F)cccc12)C1CCCCN1", "note": "(stereo not drawn)", "cytotoxicity call": "active"}, {"smiles": "Cc1noc(C)c1NC(=O)Nc1ccc2c(c1)CC(=O)N([C@@H](C)CO)C[C@H](C)[C@@H](CN(C)S(=O)(=O)c1cccs1)O2", "cytotoxicity call": "inactive"}, {"smiles": "O=C(C[C@@H]1C[C@H]2c3cc(NC(=O)Nc4ccccc4F)ccc3O[C@H]2[C@@H](CO)O1)NCc1ccc(Oc2ccccc2)cc1", "cytotoxicity call": "inactive"}, {"smiles": "C[C@@H]1CCCCO[C@@H](CN(C)Cc2ccc(C(F)(F)F)cc2)[C@H](C)CN([C@@H](C)CO)C(=O)c2cc(NC(=O)c3ccccc3)ccc2O1", "cytotoxicity call": "inactive"}, {"smiles": "CCOC(=O)c1c(CNCCN(CC)CC)n(-c2ccccc2)c2cc(Br)c(OC)cc12", "cytotoxicity call": "active"}, {"smiles": "C[C@H]1CCCCO[C@H](CN(C)C(=O)Nc2ccc(C(F)(F)F)cc2)[C@@H](C)CN([C@@H](C)CO)C(=O)c2cc(NC(=O)Nc3cccc4ccccc34)ccc2O1", "cytotoxicity call": "inactive"}, {"smiles": "C[C@H]1CN([C@@H](C)CO)C(=O)Cc2cc(NC(=O)Nc3cccc4ccccc34)ccc2O[C@H]1CN(C)C(=O)Nc1ccc2c(c1)OCO2", "cytotoxicity call": "inactive"}, {"smiles": "C[C@H](CO)N1C[C@H](C)[C@@H](CN(C)C(=O)c2ccc3c(c2)OCO3)Oc2ncc(C3=CCCC3)cc2C1=O", "cytotoxicity call": "inactive"}, {"smiles": "C[C@H](CO)N1C[C@H](C)[C@@H](CN(C)Cc2ccccc2)OCCCC[C@H](C)Oc2ccc(NC(=O)Nc3ccccc3)cc2C1=O", "cytotoxicity call": "inactive"}, {"smiles": "COc1ccc(CN(C)C[C@@H]2OCCCC[C@H](C)Oc3ccc(NC(=O)Nc4ccc(C(F)(F)F)cc4)cc3C(=O)N([C@@H](C)CO)C[C@H]2C)cc1", "cytotoxicity call": "active"}, {"smiles": "COc1ccc(N(C(=O)CSc2ncccn2)[C@@H](C(=O)NCCc2ccccc2)c2cccs2)cc1Cl", "cytotoxicity call": "inactive"}, {"smiles": "C[C@@H]1CN([C@H](C)CO)C(=O)c2cccc(NC(=O)NC3CCCCC3)c2O[C@@H]1CN(C)S(C)(=O)=O", "cytotoxicity call": "inactive"}, {"smiles": "C[C@@H]1CN([C@@H](C)CO)C(=O)c2cc(NS(=O)(=O)c3ccccc3)ccc2O[C@@H](C)CCCCO[C@@H]1CN(C)Cc1ccccc1", "cytotoxicity call": "inactive"}, {"smiles": "CCCCc1oc2ccc(NS(C)(=O)=O)cc2c1C(=O)c1ccc(OCCCN(CCCC)CCCC)cc1.Cl", "cytotoxicity call": "active"}, {"smiles": "O=C(N/N=C/[C@H](O)[C@H](O)[C@@H](O)[C@@H](O)CO)c1ccccc1O", "cytotoxicity call": "active"}, {"smiles": "CCCNC(=O)Nc1ccc2c(c1)OC[C@H](C)N(C(=O)C1CCOCC1)C[C@@H](C)[C@@H](OC)CN(C)C2=O", "cytotoxicity call": "inactive"}, {"smiles": "C[C@H](CO)N1C[C@H](C)[C@@H](CN(C)C(=O)Nc2cccc3ccccc23)Oc2c(NC(=O)Nc3ccc(C(F)(F)F)cc3)cccc2C1=O", "cytotoxicity call": "inactive"}, {"smiles": "Cc1ccc(S(=O)(=O)Nc2ccc3c(c2)C(=O)N([C@H](C)CO)C[C@@H](C)[C@H](CN(C)C(=O)Nc2ccc(C(F)(F)F)cc2)OCCCC[C@H](C)O3)cc1", "cytotoxicity call": "inactive"}, {"smiles": "O=C(C[C@H]1CC[C@H](NC(=O)c2ccc(F)cc2)[C@H](CO)O1)NCc1ccncn1", "cytotoxicity call": "inactive"}, {"smiles": "O=C(Cc1ccccn1)NCC[C@H]1CC[C@@H](NC(=O)CN2CCOCC2)[C@H](CO)O1", "cytotoxicity call": "inactive"}, {"smiles": "O=C(C[C@H]1CC[C@H]2[C@@H](COC[C@H](O)CN2Cc2cc(F)ccc2F)O1)N[C@@H]1CCN(Cc2ccccc2)C1", "cytotoxicity call": "inactive"}, {"smiles": "COc1ccc(CN(C)C[C@H]2OCCCC[C@H](C)Oc3ccc(NC(=O)NC4CCCCC4)cc3C(=O)N([C@@H](C)CO)C[C@H]2C)cc1", "cytotoxicity call": "active"}, {"smiles": "COc1ccc(S(=O)(=O)N(C)C[C@@H]2Oc3c(NC(=O)Nc4c(C)noc4C)cccc3C(=O)N([C@H](C)CO)C[C@H]2C)cc1", "cytotoxicity call": "inactive"}]}]}
